Bioassay records: PubChem, several laboratories
CendR NRP1 mod: modulators of CendR peptide binding to NRP-1, primary screen, biochemical, fluorescence polarization, uHTS; Neuropilin-1 (Homo sapiens), O14786; FAM-RPARPAR peptide binding to NRP-1; inhibition, % at 25 µM; actives 0.85% (n = 360,000); AID 602438, 2012;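 active means inhibition or corrected inhibition above about 18%, plus a signal ratio from 0.5 to 1.5, limit read from the data, passing the limit was not always enough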
TPT1 inhibitor: Candida albicans TPT1 enzyme inhibitors, primary screen, biochemical, fluorescence polarization. recombinant caTPT1, FP RNA substrate dephosphorylation. inhibition, % at 5 µM. actives 0.81% (n = 300,000). tRNA 2'-phosphotransferase TPT1 (Candida albicans SC5314). AID 1962, 2009;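 active means inhibition above the mean of all tested compounds plus 3 SD, set per screening campaign, cut at about 24% in these data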;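 further: plate controls were DMSO alone for no effect and ferristatin control at 100 nM for full effect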
PHOSPHO1 inh: PubChem AID 1565. inhibition, % at 13.3 µM. recombinant PHOSPHO1, absorbance phosphatase assay. Phosphoethanolamine/phosphocholine phosphatase (Homo sapiens), Q8TCT1. actives 1.1% (n = 290,000); in the data active means inhibition above about 60%
Target sequence (Q8TCT1 whole entry, looked up): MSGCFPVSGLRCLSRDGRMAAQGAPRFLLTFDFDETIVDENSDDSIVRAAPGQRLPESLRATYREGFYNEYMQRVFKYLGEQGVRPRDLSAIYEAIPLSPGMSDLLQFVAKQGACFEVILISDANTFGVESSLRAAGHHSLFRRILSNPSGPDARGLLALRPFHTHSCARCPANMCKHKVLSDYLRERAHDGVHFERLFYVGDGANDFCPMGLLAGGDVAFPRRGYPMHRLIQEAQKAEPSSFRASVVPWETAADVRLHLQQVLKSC
Rpn11 block: Rpn11 (PSMD14) deubiquitinase inhibitors, primary screen, biochemical, fluorescence polarization, uHTS; 26S proteasome non-ATPase regulatory subunit 14 (Homo sapiens), O00487; human 26S proteasome, Ub4-pepOG fluorescence polarization; 20S core pre-blocked with epoxomicin; inhibition, % at 20 µM; actives 0.59% (n = 360,000); AID 588493, 2011;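 active means inhibition at 20 µM, scaled to each plate's controls, above about 33%, limit read from the data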
Target sequence (O00487 whole entry, looked up): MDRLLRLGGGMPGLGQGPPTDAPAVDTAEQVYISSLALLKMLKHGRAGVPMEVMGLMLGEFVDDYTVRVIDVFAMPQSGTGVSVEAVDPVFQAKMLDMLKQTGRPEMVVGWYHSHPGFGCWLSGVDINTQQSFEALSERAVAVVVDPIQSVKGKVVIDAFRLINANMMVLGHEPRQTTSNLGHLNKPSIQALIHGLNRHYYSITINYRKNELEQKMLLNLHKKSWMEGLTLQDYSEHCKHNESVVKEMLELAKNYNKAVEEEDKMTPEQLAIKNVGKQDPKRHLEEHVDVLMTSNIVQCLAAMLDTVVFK
CTSL1 counter: Fasciola hepatica cathepsin L1 inhibitors, primary screen, counter-screen for PFM18AAP inhibitor project, biochemical, QFRET, fluorogenic peptide substrate. recombinant F. hepatica cathepsin L1, Z-Leu-Arg-MCA fluorescence. inhibition, % at 5.96 µM. actives 0.49% (n = 300,000);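 active means inhibition above the mean of all tested compounds plus 3 SD, set per screening campaign, cut at about 17% in these data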;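 further: 0% = plate median of test compound wells and 100% = 1 µM Z-Phe-Ala-diazomethylketone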
HNF4A DNA FP: change in binding of human HNF4A to DNA, primary screen, biochemical, fluorescence polarization, FITC-DNA. Hepatocyte nuclear factor 4-alpha (Homo sapiens), P41235. actives 0.3% (n = 360,000). activity change, % at 10 µM. 1 h; in the data active means activity change above about 30%, passing the limit was not always enough
* marks the source's active call; other numbers are inactive results; . = no result given. Hits are enriched below; roughly 3.3% of the tested compounds scored in any of these assays.

SMILES	CendR NRP1 mod	TPT1 inhibitor	PHOSPHO1 inh	Rpn11 block	CTSL1 counter	HNF4A DNA FP
CCn1c(-c2ccc(-c3ccccc3)cc2)c[nH]c1=S	3.1	6.3	97.4*	11.3	0.8	3.0
CC1CCN(C(=O)c2ccc(CNc3c(N4CCCC4)c(=O)c3=O)cc2)CC1	-15.1	-0.2	52.9	2.1	17.9*	6.7
Cc1ccc(C(=O)CSc2nnc(CNc3nc(-c4ccccc4)cs3)n2C)cc1	-2.1	3.3	38.7	5.6	-2.0	114.5*
O=C(CSc1nnc(-c2ccncc2)o1)N1CCCCCC1	7.3	.	67.6*	-5.3	.	0.5
O=c1c2c3c(sc2nc2n1CCCCC2)CCCC3	5.1	-1.1	75.6*	4.1	-1.1	2.0
COc1ccc(CN=C2NN=C(c3ccc(Cl)cc3)CS2)cc1	-6.2	-0.1	-59.9	19.3	0.2	-1.8
C#Cc1ccc(CN2CCC(N3CCC(C(=O)NCc4ccccn4)CC3)CC2)cc1	-16.9	6.2	49.6	14.6	-4.8	7.1
COc1ncnc2c1NC1=C(S2)C(=NCCC(=O)O)CC(C)(C)C1	0.2	-110.3	51.9	-25.9	-1.9	1.6
Cc1cc(C(=O)CCl)c(C)n1-c1cccc(S(=O)(=O)N2CCOCC2)c1	.	-2.1	-2.7	.	7.2	.
COc1ccc(C(=O)Nc2ccccc2C(=O)N(Cc2ccco2)C(C(N)=O)C(C)C)cc1 (centres undefined)	-32.6	-0.1	11.5	-4.9	38.0*	-7.5
Cc1ccc(NC(=O)N/C=C/c2ccco2)c(C)c1	-3.4	22.6	9.7	32.1	1.0	1.4
CCOC(=O)c1sc(NC(=O)c2cc(-c3ccccc3C)nc3ccccc23)c(C#N)c1C	-1.8	1.5	65.0*	10.5	1.2	-1.6
CC1(C(=O)NCC2CC2)Cc2c(-c3cccc(C(F)(F)F)c3)ccnc2O1 (centres undefined)	34.6*	.	.	-1.9	.	3.5
CC(C)NC(=O)CSc1nnc(-c2ccc3ncccc3c2)n1C	25.1*	-2.8	41.2	0.0	0.7	-4.3
CCN1CCN(c2ncc(C(=O)Nc3cc(Cl)c(OC)cc3OC)c3ccccc23)CC1	-16.7	.	-24.5	1.3	.	-3.0
Cc1ccc2c(C)c(C(=O)Nc3ccc(S(N)(=O)=O)cc3)oc2c1C	39.6*	0.2	34.9	0.3	2.0	1.0
CSc1nnc(-c2ccco2)c(-c2ccco2)n1	29.1*	-0.1	-32.1	-30.3	53.0*	-15.3
CC(=O)Nc1ccc(C(=O)CSc2nnc(-c3ccccc3F)n2CCc2ccccc2)cc1	-3.3	.	.	9.7	.	9.6
CCCCNC(=O)C1c2ccccc2OCC(=O)N1Cc1ccc2c(c1)OCO2 (centres undefined)	19.3*	.	.	.	.	2.5
Cn1c(=O)n(C)c2cc([N+](=O)[O-])c(N3CCN(C(=O)c4ccc(F)cc4)CC3)cc21	21.3	-2.6	60.0*	0.3	-0.7	-2.4
CCN(C(=O)COC(=O)c1cc(-c2cccs2)nc2ccccc12)C1CCS(=O)(=O)C1 (centres undefined)	-9.4	3.8	62.9*	-11.1	-3.2	2.0
C=CCc1ccccc1OCC(=O)OCCNC(=O)c1cccnc1	10.0	-2.2	71.1*	-16.5	-5.2	2.0
COc1cc(F)ccc1-c1csc(C(C)(O)c2ccc(F)c(F)c2)n1 (centres undefined)	3.2	.	.	2.7	.	2.1
O=S(=O)(c1ccc2nc(-c3ccco3)c(-c3ccco3)nc2c1)N1CCOCC1	-15.9	3.6	64.7*	-2.4	6.5	2.9
Cc1cccc(N2CCN(S(=O)(=O)c3ccc(Cl)nc3)CC2C)c1 (centres undefined)	26.8*	.	.	-2.9	.	1.6
SMILES	CendR NRP1 mod	TPT1 inhibitor	PHOSPHO1 inh	Rpn11 block	CTSL1 counter	HNF4A DNA FP
COc1cc(/C=C2\S/C(=N/S(=O)(=O)Cc3ccccc3)NC2=O)c([N+](=O)[O-])cc1OC	-39.4	-6.0	1.5	0.5	1.9	-1.2
Cc1noc(/C=C/N(C)C)c1S(=O)(=O)N1CCC(C(=O)Nc2ccc(Cl)cc2)CC1	-4.6	7.6	-9.0	6.5	-2.3	-0.1
COc1ccc(/C=N/n2c(=S)n(C)c3ccccc32)cc1OC	8.2	-0.2	73.3*	5.0	6.9	-1.6
C=CCn1c(-c2ccccc2)c[nH]c1=S	-4.3	-3.1	79.3*	0.3	1.3	1.0
Cc1ccc2nc(SCc3nc4ccccc4c(=O)[nH]3)[nH]c2c1	-17.1	3.6	24.6	1.8	-0.3	2.6
COc1cccc(C2C3=C(N=c4s/c(=C\c5ccccc5O)c(=O)n42)c2ccccc2CC3)c1OC (centres undefined)	.	-0.7	-0.6	.	-1.9	.
COCCn1c(N)c(N(Cc2ccccc2)C(=O)CSCC(=O)Nc2ccc(C)cc2)c(=O)[nH]c1=O	8.5	1.7	.	-3.3	4.4	2.8
CCCCN(C(=O)c1ccc(C)c(S(=O)(=O)N2CCOCC2)c1)c1c(N)n(CCCC)c(=O)[nH]c1=O	11.4	-1.5	.	12.4	7.2	-2.3
CCCCn1c(-c2cccnc2)n[nH]c1=S	14.7	0.7	-9.7	-1.4	-1.3	-2.2
CCCSC1=N/C(=C\c2ccc([N+](=O)[O-])o2)C(=O)S1	-101.8	.	-10.9	53.4*	.	-24.3
O=C(N[C@@H](Cc1ccccc1)C(=O)OCc1ccccc1)c1nc[nH]c1C(=O)NC(c1ccccc1)c1ccccc1	27.2*	-1.6	30.4	-0.9	1.0	3.0
COc1cc(O)c(C(CCN2CCOCC2)c2ccc3c(c2)OCO3)c(OC)c1 (centres undefined)	2.9	1.4	-0.6	-0.5	0.1	0.2
Oc1cccc(C(O)CNCc2ccc(-c3ccccc3)cc2)c1 (centres undefined)	28.1*	-0.6	47.7	-7.6	0.4	-3.6
Cc1ccc(Cn2c(Cc3ccccc3)nc3ccccc32)cc1	-2.9	3.6	22.9	2.5	-5.2	1.5
O=C(Nc1ccccc1Cl)c1c(F)c(F)c(F)c(F)c1F	1.4	-0.4	.	-1.3	0.0	2.2
CN(C)CCn1c(=O)n(-c2ccc(F)cc2)c(=O)c2c3c(sc21)CCCCC3	34.8*	-3.9	7.8	-0.7	-1.4	0.0
Cc1cc2cc(CNC(=O)c3ccc(S(=O)(=O)N4CCCC4)cc3)ccc2n1C	25.7*	0.3	-2.0	-8.3	4.0	-6.5
COC(=O)[C@@H]1C[C@@]2(O)[C@@H](O)[C@@H](O)[C@@H](O)C[C@H]2N1Cc1ccc(C(F)(F)F)cc1	1.5	-1.9	-4.3	-3.8	0.0	-2.4
NC(=O)CC(NC(=O)c1ccc(Br)cc1)c1ccc(NC2CCCCC2)c([N+](=O)[O-])c1 (centres undefined)	-30.2	10.8	-5.6	34.6	-0.9	17.0
CCc1ccc(CNC(=O)CCC(=O)n2ncc3cc(C)ccc32)cc1	4.4	-0.5	9.9	3.5	0.3	-2.4
CC(C)c1ccc(N2C(=O)CC(Sc3ncn[nH]3)C2=O)cc1 (centres undefined)	5.1	-0.8	93.1*	1.0	0.3	2.9
CCn1cc(/C=C(\NC(=O)c2ccccc2F)C(=O)NCCN2CCOCC2)c2ccccc21	0.2	4.2	64.9*	10.1	3.5	3.6
